Assay outcomes as filed in PubChem BioAssay.
Most compounds without a hit are left out; they make up all but 2.8% or so of the library.
Shn3 inh set2: inhibitors of Schnurri-3 3'UTR reporter in osteoblasts; actives 0.52% (n = 360,000); inhibition, % at 12.5 µM; Clone20 osteoblast Shn3 3'UTR firefly luciferase, 24 h;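 active = mean inhibition of at least 75% with every replicate also reaching 75%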
KKLEB tox: CF airway cell cytotoxicity counter-screen. KKLEB CF airway cells viability, ATPlite luminescence, overnight; hits give low values; cells stimulated with P. aeruginosa culture filtrate. activity change (cytotoxicity), % at 5 µM. actives 0.36% (n = 360,000). AID 602141;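 active = corrected activity change at or below -50% at 5 µM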
Peg3 promoter: inhibitors of Peg3 promoter. AID 588405. inhibition, % at 20 µM. HeLa PEG-Prom luciferase reporter, luminescence, overnight. actives 1.7% (n = 360,000);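 active = inhibition of at least 50% at 20 µM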
CF NFkB block: cystic fibrosis NF-kB activation inhibition. KKLEB NF-kB-GFP reporter, PAF-induced, GFP fluorescence overnight. inhibition, % at 5 µM. actives 0.86% (n = 360,000). AID 588850;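 active = at least 50% inhibition at 5 µM, scaled per plate between neutral and stimulator controls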;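 note: PAF is a Pseudomonas aeruginosa culture filtrate used as stimulus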
HIF-2a inh: inhibitors of HIF-2a | inhibition, % at 18.8 µM | 786-0 RCC cells HIF-2a reporter, luciferase luminescence, overnight | actives 0.72% (n = 360,000);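 active = inhibition of the luminescence signal of 40% or more relative to plate controls, in a single-dose primary screen at 18.75 µM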
TRPM1 prom inh: reduces MITF-dependent TRPM1 promoter luciferase signal. inhibition, % at 12.5 µM. SK-MEL-5 TRPM1 promoter luciferase, 24 h. actives 0.83% (n = 330,000);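 active = mean inhibition across replicates of 60% or more, whatever share of single replicates reaches that level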
CF NFkB inh conf: confirmation of cystic fibrosis induced NF-kB inhibitors. shares compounds with CF NFkB block. KKLEB CF airway cells, PAF-induced NF-kB-GFP fluorescence, overnight. inhibition, % at 5 µM. actives 64% (n = 1,300). AID 602472; in the data active = inhibition above about 40%;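 note: stimulus PAF is a Pseudomonas aeruginosa filtrate and not platelet activating factor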
Of the large screens only hits and unclear results are named; the others gave an inactive call (follow-up assays come after a bar, where shown).

CCOc1ccccc1C1CC(=O)Nc2cc3c(cc21)OCO3 (stereo not given)	none
O=C(OCc1nnc(-c2ccccc2)o1)c1cccc(-n2cnnn2)c1	none
Cc1ccc(S(=O)(=O)Nc2cc(C)cc(CCNC=O)c2C)cc1	none
C=CC[C@]12CC=CC(=O)[C@@]1(O)O[C@H](c1ccc(OC)c(OC)c1)[C@H]2C	CF NFkB block 62, TRPM1 prom inh 62 | CF NFkB inh conf 58
O=C(/C=C/c1cccc([N+](=O)[O-])c1)NC(=S)Nc1ccc(CN2CCOCC2)cc1	CF NFkB block 67.4 | CF NFkB inh conf 54.9
CC1C(=O)N(Cc2cn(CC3CCCCC3)nn2)CCS(=O)(=O)N1Cc1ccc(-c2ccccc2)cc1 (stereo not given)	none (no result: TRPM1 prom inh)
C=C1CCC[C@]2(C)C[C@H]3OC(=O)C(CN4CCCCC4CO)[C@H]3CC12 (stereo not given in full)	Peg3 promoter 62, CF NFkB block 75, TRPM1 prom inh 79 | CF NFkB inh conf inactive
COc1ccccc1CCC(=O)OCC(=O)Nc1ccc(S(N)(=O)=O)cc1	none
CCN(C(=O)COC(=O)c1ccc([N+](=O)[O-])o1)c1cccc2ccccc12	CF NFkB block 66 | CF NFkB inh conf inactive
C[C@]12C=CC(=O)C=C1CCC1C2CC[C@@]2(C)C1CCC21OCCO1 (stereo not given in full)	none
CC(=O)Oc1ccc(OC(C)=O)c(SCCCCCCl)c1	Shn3 inh set2 95, CF NFkB block 58 | CF NFkB inh conf inactive
CN1CCN(c2ncnc3scc(-c4ccccc4Cl)c23)CC1	CF NFkB block 71 | CF NFkB inh conf 74
COc1ccc(OC)c(-c2nnc3n2N=C(c2ccc(OC)c(OC4CCOC4)c2)CS3)c1 (stereo not given)	CF NFkB block 53.6, TRPM1 prom inh 70.8 | CF NFkB inh conf 64.7
COc1ccc(S(=O)(=O)N2c3cc(C)ccc3OCC2C(C)(C)C)cc1 (stereo not given)	CF NFkB block 50.3 | CF NFkB inh conf 58.6
COc1cccc(NC(=O)CN(C)C(=O)c2cc(-c3ccco3)nc3ccccc23)c1	none
Cc1ccc(F)c([C@H]2C3C=CCC(c4ccccc4)C3C(=O)N2Cc2ccccc2)c1 (stereo not given in full)	CF NFkB block 63 | CF NFkB inh conf inactive
CC(=O)NNC(=O)CCn1c2c(c3ccccc31)CCCC2	none
COc1ccc(C(CCNCc2ccc(OC(C)C)cc2)C(C)C)cc1 (stereo not given)	none (no result: TRPM1 prom inh)
COc1ccccc1-c1cc(NC=O)c2ncc(-c3ccc(F)cc3)n2c1	CF NFkB block 67 (no result: TRPM1 prom inh) | CF NFkB inh conf 54
O=C(NC1CCCC1)C1CCC(CNS(=O)(=O)c2cccs2)CC1 (stereo not given)	none
COc1cc2c3nnc(-c4ccccc4)c-3cn(Cc3ccc(F)cc3)c2cc1OC	none
O=C(NC1CCCC1)C1c2ccccc2OCC(=O)N1Cc1cccnc1 (stereo not given)	none (no result: Shn3 inh set2, KKLEB tox, Peg3 promoter, CF NFkB block, TRPM1 prom inh)
O=C(Nc1ccc(Oc2cccnc2)cc1)c1ccc([N+](=O)[O-])cc1	none
Clc1ccc(-c2csc3ncnc(N4CCc5ccccc5C4)c23)cc1	CF NFkB block 55 | CF NFkB inh conf 46
CC(C)(C)c1ccc(C(=O)O/N=C(\N)Cc2cccs2)cc1	CF NFkB block 61 (no result: TRPM1 prom inh) | CF NFkB inh conf inactive
COC(=O)c1ccc(-n2c(C)cc(C(=O)COC(=O)C3=COCCO3)c2C)cc1	none
Clc1cccc(Nc2ncnc3ccc(Br)cc23)c1	CF NFkB block 69.3 | CF NFkB inh conf 58.5
COc1ccc(NC(=O)CO/N=C/C(=O)Nc2ccccc2C)c([N+](=O)[O-])c1	none
Cc1cccc(N2CCN(C(=O)CCn3c(=S)[nH]c4cc5c(cc4c3=O)OCO5)CC2C)c1 (stereo not given)	Peg3 promoter 63, CF NFkB block 69 | CF NFkB inh conf 101
CCN(CC)C(=O)C1=C(C)N(CCC2=CCCCC2)C(=O)C(CC(=O)NCCCN(C)C)C1 (stereo not given)	none (no result: TRPM1 prom inh)
Fc1ccc(Nc2ccnc(Nc3ccc(F)cc3)n2)cc1	CF NFkB block 58 | CF NFkB inh conf 56
CCCCSc1ccc2nc(-c3ccc(C#N)cc3)cn2c1	none
CCCCC(=O)NC(c1ccco1)c1cc(Cl)c2cccnc2c1O (stereo not given)	none
Cc1c(CC(=O)NCCCC(=O)O)c(=O)oc2c(C)c3oc4c(c3cc12)CCCC4	none
CC(=O)OCC(=O)C1(O)CCC2C3CCC4=CC(=O)CCC4(C)C3(Cl)C(O)CC21C (stereo not given)	CF NFkB block 77 | CF NFkB inh conf inactive
COc1ccc(CCC(C)N2CCOCC2)cc1 (stereo not given)	none
O=C(Nc1cc(S(=O)(=O)N2CCOCC2)ccc1N1CCOCC1)c1cccs1	none
CC(=O)c1c(O)cc(O)c(C(C)=O)c1O	CF NFkB block 58.9 | CF NFkB inh conf 52.4
CN(C)c1ccc(Nc2ncnc3ccc(Br)cc23)cc1	CF NFkB block 73.1 | CF NFkB inh conf 92.8
CCC(C(=O)OCC(=O)C1(O)CCC2C3CCC4=CC(=O)CCC4(C)C3C(O)CC21C)C(C)C (stereo not given)	CF NFkB block 56 | CF NFkB inh conf inactive
Cc1cc(C2C(=O)NC(=O)C2=O)c(C)cc1Br (stereo not given)	none
O=C(c1cncc(Br)c1)N1CCc2ccccc2C1	CF NFkB block 51 | CF NFkB inh conf 56
COc1ccc(-c2cc(NC=O)c3ncc(-c4ccc(C(C)=O)cc4)n3c2)cc1OC	Peg3 promoter 68, CF NFkB block 50 (no result: TRPM1 prom inh) | CF NFkB inh conf inactive
CNC(=O)c1ccc(NC(=O)C2CCN(c3ncnc4sc(C)c(C)c34)CC2)cc1	CF NFkB block 60 | CF NFkB inh conf 60
COCCCN=C1NN=C(c2cc(C)n(Cc3ccccc3Cl)c2C)CS1	CF NFkB block 53.5 | CF NFkB inh conf 60.4
Cc1cccc(Nc2ncnc3ccc(Br)cc23)c1	CF NFkB block 58.5 | CF NFkB inh conf 71.8
